Screening results deposited in PubChem BioAssay by several laboratories.
In the library only some 2.8% were active in any assay of this set; here they are far more common.
MITF TRPM1 inh – MITF TRPM1 promoter inhibition in SK-MEL-5 cells; AID 488899; SK-MEL-5 TRPM1 promoter luciferase, 24 h; 330,000 tested, 0.83% active; inhibition, % at 12.5 µM;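 active = mean inhibition across replicates of 60% or more, whatever share of single replicates reaches that level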
EBV LMP1 NFkB – inhibitors of Epstein-Barr LMP1-induced NF-kappaB reporter; LMP1-induced NF-kappaB luciferase reporter cells, luminescence; AID 504558; 350,000 tested, 0.69% active; inhibition, % at 12.5 µM; in the data active = inhibition above about 41%;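 note: 0% = neutral control wells and 100% = reference inhibitor control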
HIF-2a inh – HIF-2a inhibition; 360,000 tested, 0.72% active; 786-0 RCC cells HIF-2a reporter, luciferase luminescence, overnight; inhibition, % at 18.8 µM; AID 624352;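 active = inhibition of the luminescence signal of 40% or more relative to plate controls, in a single-dose primary screen at 18.75 µM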
Shn3 inh set2 – Schnurri-3 reporter inhibition in Clone20 osteoblasts. AID 588674. inhibition, % at 12.5 µM. Clone20 osteoblast Shn3 3'UTR firefly luciferase, 24 h. 360,000 tested, 0.52% active;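 active = mean inhibition of at least 75% with every replicate also reaching 75%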;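 note: 0% = median of neutral control wells and 100% = pilot-screen positive control compound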
PAX8 inh HTS – inhibitors of PAX8 transcriptional activity in RMG-I cells; RMG-I TPO-luciferase reporter, SteadyGlo, 24 h; inhibition, % at 12.6 µM; AID 652154; 360,000 tested, 1.2% active;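 active = mean replicate inhibition at least 60% with every replicate also reaching 60%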;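 note: luciferase light reporting Pax8 driven TPO promoter activity; plate controls were median of neutral control wells for no effect and mitoxantrone controls for full effect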
Peg3 promoter – Peg3 promoter activity inhibition; HeLa PEG-Prom luciferase reporter, luminescence, overnight; inhibition, % at 20 µM; 360,000 tested, 1.7% active; AID 588405;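 active = inhibition of at least 50% at 20 µM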
An asterisk follows results filed as active; ? = inconclusive; . = not tested or not shown.

SMILES | MITF TRPM1 inh | EBV LMP1 NFkB | HIF-2a inh | Shn3 inh set2 | PAX8 inh HTS | Peg3 promoter
CC[N+](CC)(CC)CCOc1cccc(OCC[N+](CC)(CC)CC)c1OCC[N+](CC)(CC)CC | 5 | -2 | 4 | -70 | . | -2
COc1ccccc1CNC(=O)C[C@H]1C=C[C@@H](NC(C)=O)[C@@H](CO)O1 | . | . | . | . | -4 | .
COc1ccc(-c2cc(N3CCCC3)n3ncnc3n2)cc1 | -8 | 10 | -2 | 26 | 15 | 7
COc1ccc(/C=C/C(=O)NC(=S)NNC(=O)c2cccnc2)cc1 | -3 | -8 | 0 | -5 | 0 | 12
COc1ccccc1CCNC(=O)c1cc(-c2ccccn2)nc2ccccc12 | 2 | 1 | -1 | 8 | 16 | 51*
COCCNC(=O)C[C@@H]1CC[C@@H]2[C@H](COc3ccc(NC(=O)Cc4ccccc4)cc3C(=O)N2C)O1 | . | . | . | . | 3 | .
C[C@@H]1CN([C@@H](C)CO)C(=O)CCCn2nncc2CO[C@H]1CN(C)C(=O)Nc1ccc(-c2cccs2)cc1 | . | -1 | -26 | -19 | 84* | -19
NC(Cc1ccc(F)cc1)c1csc(NC(=O)NC(c2ccccc2)c2ccccc2)n1 (centres undefined) | . | . | -17 | 39 | 11 | 96*
Cc1ccc(S(=O)(=O)c2ccc([N+](=O)[O-])o2)cc1 | 96* | ? | 89* | 95* | 127* | 105*
C[C@@H]1CN([C@@H](C)CO)C(=O)Cc2cc(NC(=O)Cc3cn(C)c4ccccc34)ccc2O[C@@H]1CN(C)S(=O)(=O)c1cn(C)cn1 | . | . | . | . | 12 | .
Cc1ccc(S(=O)(=O)Nc2ccc3c(c2)C(=O)N([C@H](C)CO)C[C@H](C)[C@H](CN(C)C(=O)Nc2ccccc2)OCCCC[C@@H](C)O3)cc1 | . | . | . | . | -4 | .
COc1ccccc1NC(=O)c1sc2ncn(Cc3cccc(C)c3)c(=O)c2c1C | 9 | 9 | 8 | -13 | . | 13
O=C(C[C@H]1C[C@H]2c3cc(NS(=O)(=O)c4ccc(F)cc4)ccc3O[C@H]2[C@H](CO)O1)NCc1ccc(Oc2ccccc2)cc1 | . | . | . | . | 99* | .
O=C1C=C(c2ccc3c(c2)OCO3)C[C@@H](c2ccc(F)cc2)C1 | 21 | -13 | -44 | -10 | 2 | -36
Cc1cc(C(=O)COC(=O)c2nccnc2N)c(C)n1C | -58 | 8 | -51 | 1 | -63 | -112
O=C1c2ccccc2C(=O)N1CC(O)CNc1ccc(Br)cc1 (centres undefined) | -7 | -7 | 4 | -22 | 82* | 10
N#CC1=C(N)OC2=C(C(=O)CCC2)C12C(=O)N1CCCc3cccc2c31 (centres undefined) | 12 | 84* | 27 | 16 | . | -1
CSc1cccc(NS(=O)(=O)c2ccc3c(c2)CCN3C(C)=O)c1 | 24 | 24 | 23 | 89* | 45 | 42
O=c1cc(NCCCO)c2ccccc2o1 | -8 | 1 | 16 | 5 | 2 | 5
COc1ccc(N2CCN(C(=O)CC(C)S(=O)(=O)c3ccc4c(c3)NC(=O)CO4)CC2)cc1 (centres undefined) | 12 | 4 | 2 | 29 | 19 | -5
CCCc1cc(=O)oc2cc(C)cc(OCC(=O)Nc3ccccn3)c12 | -10 | -16 | -11 | -5 | 11 | 15
COc1cc(-c2cnc3c(NC=O)cc(-c4ccccc4Cl)cn23)cc(OC)c1OC | . | . | 2 | 7 | 76* | -1
C[C@@H]1CN([C@@H](C)CO)C(=O)c2cc(NC(=O)Nc3ccc(F)cc3)ccc2O[C@@H]1CN(C)Cc1ccc(Oc2ccccc2)cc1 | 14 | -14 | 1 | ? | 75* | 80*
COc1ccc(-c2ccc([C@@H]3[C@@H](CO)N4CCCCN(C(=O)c5ccc6c(c5)OCO6)C[C@H]34)cc2)cc1 | . | . | . | . | -12 | .
CC1Sc2ccc(S(=O)(=O)N3CCC(C(=O)Nc4ccc(Cl)cc4)CC3)cc2NC1=O (centres undefined) | 19 | 31 | -9 | 89* | 54 | 14
